The list is not random: actives were taken first. Their share in the collection is about 2.6%.
IDE cell activ: boosts human insulin-degrading enzyme activity in HEK cells; P14735; FAbeta-B cleavage, fluorescence polarization; 0% vehicle, 100% cell-free pure enzyme wells; activation, % at 5.96 µM; 0.073% of 340,000 active;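 active = activation above the mean of all tested compounds plus 3 SD, set per screening campaign, cut at about 17% in these data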
Target sequence (P14735 whole entry, looked up): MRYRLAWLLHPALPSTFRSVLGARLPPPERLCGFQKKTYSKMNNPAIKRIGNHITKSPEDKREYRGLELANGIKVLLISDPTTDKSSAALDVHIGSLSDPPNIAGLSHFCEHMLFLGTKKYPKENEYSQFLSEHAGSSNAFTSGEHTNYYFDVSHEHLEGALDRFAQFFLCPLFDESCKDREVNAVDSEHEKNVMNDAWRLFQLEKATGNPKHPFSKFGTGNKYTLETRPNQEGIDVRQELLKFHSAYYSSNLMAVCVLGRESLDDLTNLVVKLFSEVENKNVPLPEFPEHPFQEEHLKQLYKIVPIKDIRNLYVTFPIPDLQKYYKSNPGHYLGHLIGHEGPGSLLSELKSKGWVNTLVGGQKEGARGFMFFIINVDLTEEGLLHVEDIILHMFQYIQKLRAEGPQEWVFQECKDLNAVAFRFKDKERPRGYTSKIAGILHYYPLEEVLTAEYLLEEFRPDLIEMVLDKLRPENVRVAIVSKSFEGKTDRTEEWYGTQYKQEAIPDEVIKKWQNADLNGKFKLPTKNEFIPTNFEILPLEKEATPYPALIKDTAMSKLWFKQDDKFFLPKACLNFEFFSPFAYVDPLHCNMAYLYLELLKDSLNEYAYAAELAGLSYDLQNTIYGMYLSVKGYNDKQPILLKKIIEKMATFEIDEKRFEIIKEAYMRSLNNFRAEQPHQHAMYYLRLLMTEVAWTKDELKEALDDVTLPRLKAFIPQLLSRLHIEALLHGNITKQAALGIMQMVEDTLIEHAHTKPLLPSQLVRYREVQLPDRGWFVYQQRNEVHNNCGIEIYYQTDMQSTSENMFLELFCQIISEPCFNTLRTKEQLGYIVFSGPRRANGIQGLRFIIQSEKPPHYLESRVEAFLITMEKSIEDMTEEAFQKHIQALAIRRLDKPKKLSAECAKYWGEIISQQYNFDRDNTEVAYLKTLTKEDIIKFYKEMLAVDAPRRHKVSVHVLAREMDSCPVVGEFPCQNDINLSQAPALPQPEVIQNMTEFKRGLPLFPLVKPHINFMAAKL
TPT1 inhibitor: C. albicans TPT1 enzyme inhibition; recombinant caTPT1, FP RNA substrate dephosphorylation; inhibition, % at 5 µM; 0.81% of 300,000 active;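 active = inhibition above the mean of all tested compounds plus 3 SD, set per screening campaign, cut at about 24% in these data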;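 also: plate controls were DMSO alone for no effect and ferristatin control at 100 nM for full effect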
IDE cell inh: cellular human IDE inhibition | P14735 | HEK cells, FAbetaB cleavage, fluorescence polarization | AID 434962 | inhibition, % at 5.59 µM | 0.41% of 320,000 active;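 active = percent inhibition above the average of all tested compounds plus 3 SD, set per screening campaign, cut at about 16% in these data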;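 also: IDE supplied by intact live HEK cells; FP after avidin binding of uncleaved biotin substrate so inhibition keeps polarization high; 0% = DMSO wells and 100% = 60 µM reference IDE inhibitor Ii1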
CRFBP-R2 agonist: agonists of human CRF-binding protein/CRF-R2 receptor complex | HEK293 CRF-R2/CRF-BP, calcium dye fluorescence (FLIPR); percent of saturating CRF peptide response | activation, % at 13.2 µM | 0.46% of 350,000 active | AID 588473;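 active = activation of at least 50%, plus an integration ratio under a set limit after plate pattern correction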;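 also: plate controls were neutral control wells without compound for no effect and CRF at EC100 for full effect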
CRFBP-R2 block: antagonists of CRF-binding protein/CRF-R2 receptor complex | HEK293 CRF-R2/CRF-BP, CRF-induced calcium fluorescence | 0.59% of 350,000 active | inhibition, % at 11.8 µM;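 active = inhibition of the ligand-induced calcium signal above about 50% at the single tested concentration, limit read from the data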
Myeloid diff MLP: compounds promoting myeloid differentiation; AID 624256; calls only at 10 µM; ER-HoxA9 myeloid progenitors, lysozyme-GFP differentiation, flow cytometry; 1% of 360,000 active;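 active = normalized GFP-positive differentiation at or above the plate's own cutoff, the solvent-only control mean plus 3 SD; inconclusive = no clear call, values can overlap the other calls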;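 also: cells exposed to compound for four days before flow analysis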
caTPT1 confirm: confirmation of Candida albicans TPT1 inhibitors. shares compounds with TPT1 inhibitor. recombinant caTPT1, fluorescence polarization, RNase T1 coupled. inhibition, % at 5 µM. 74% of 2,400 active. AID 2149;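 active = inhibition above the primary screen limit, the mean inhibition of all tested compounds plus 3 SD, cut at about 25% in these data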
RNase T1 inh: counter-screen for TPT1 inhibitors: inhibitors of Aspergillus oryzae RNase T1; 83% of 2,400 active; AID 2153; inhibition, % at 5 µM; shares compounds with TPT1 inhibitor; RNase T1 cleavage, fluorescence polarization, 1536-well;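 active = inhibition above the solvent-only control well mean plus 3 SD, limit set per screening run, cut at about 23% in these data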;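 also: plate controls were DMSO wells with enzyme for no effect and wells without RNase T1 for full effect; inhibitors block cleavage so intact labeled substrate keeps polarization high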
Starred values were filed as active, the others as inactive; i = inactive; ? = inconclusive; · = no result given; + = active, no number.

SMILES | IDE cell activ | TPT1 inhibitor | IDE cell inh | CRFBP-R2 agonist | CRFBP-R2 block | Myeloid diff MLP | caTPT1 confirm | RNase T1 inh
C=CCn1c(=N)n(CC(=O)c2cccc([N+](=O)[O-])c2)c2ccccc21 | 7 | 2 | -3 | -3 | 23 | i | · | ·
O=C1[C@@H]2Cc3c([nH]c4ccccc34)C(c3cccc([N+](=O)[O-])c3)N2C(=O)CN1CCCO (stereo not given in full) | 4 | 0 | 2 | -1 | -17 | i | · | ·
O=C(Nc1ccccc1F)C(=Cc1sc(N2CCOCC2)nc1-c1ccccc1)C(=O)Nc1ccccc1F | 7 | 48* | 2 | 17 | -35 | i | -24 | -3
COc1ccc(-n2c(O)c(/C=N/NS(=O)(=O)c3cc(C)ccc3C)c3ccccc3c2=O)cc1OC | -38 | 109* | 9 | 111* | -154 | + | 94* | 98*
Cc1cc(C=C2C(=O)c3ccccc3C2=O)c(C)n1-c1cccc(C(=O)O)c1 | 2 | 31* | 4 | 0 | 3 | i | 41* | 51*
COc1ccc2cc(C(=O)N/N=C/c3sc4ccccc4c3O)ccc2c1 | -25 | 136* | 14 | 166* | -179 | i | 135* | 126*
Cc1ccc(NC(=O)Nc2ccc3c(c2)OCO3)nc1 | 3 | -1 | 1 | -3 | -16 | i | · | ·
O=C(COc1cccc(NC(=O)c2cccc([N+](=O)[O-])c2)c1)c1ccc(F)cc1 | 5 | 53* | -1 | -1 | -6 | i | 0 | 3
CCCc1cc(C(=O)Nc2ccc(C(=O)c3ccc(F)cc3)cc2)n(C)n1 | -5 | -2 | 4 | 3 | -13 | i | · | ·
CCc1cc2c(SCc3nc4sc(C(C)=O)c(C)c4c(=O)[nH]3)ncnc2s1 | -3 | 37* | 7 | 4 | 13 | i | 33* | 50*
C=CCC[C@@H](Cc1ccc(F)cc1)C(=O)OC[C@H](Cc1c[nH]c2ccccc12)NC(=O)[C@H](CC=C)CC(=O)N(CCO)Cc1ccccc1 | 10 | · | -1 | 4 | -13 | i | · | ·
COc1ccc(NC(=O)CCCn2cc([N+](=O)[O-])cn2)cc1 | -2 | -1 | 8 | -4 | -7 | i | · | ·
O=C(N/N=C/c1sc(N2CCOCC2)nc1-c1ccccc1)c1cccc(S(=O)(=O)N2CCOCC2)c1 | 5 | 60* | -3 | 13 | -7 | ? | 60* | 69*
O=C(Nc1nc2n(n1)C(c1ccccc1)C=C(c1ccccc1)N2)c1ccco1 (stereo not given) | 2 | -7 | 10 | -4 | -25 | i | · | ·
CCN1C[C@@H]2[C@@H]3C(=O)N(C)C(=O)[C@@H]3[C@](C)(C1=O)N2C(=O)c1ccc(C(F)(F)F)cc1 | 1 | · | · | 0 | 0 | i | · | ·
CNc1ccc(Br)cc(C(=O)/C=C/c2cccc(OC)c2OC)c1=O | 1 | 41* | -5 | 2 | 6 | i | 65* | 76*
COc1ccc(-n2c(O)c(/C=N/Nc3nc(C)cc(C)n3)c3ccccc3c2=O)cc1OC | 0 | 2 | -4 | 1 | 0 | i | · | ·
N#Cc1c(-c2cccs2)nc(SCC(=O)c2cccs2)[nH]c1=O | -2 | 40* | 0 | 1 | 2 | i | 23 | 30*
Cc1cc2ncc(C(N)=O)cn2n1 | 4 | 83* | 3 | 1 | -7 | · | 7 | 11
O=C(CN1CCN(c2ccc(O)cc2)CC1)Nc1ccc2c(c1)OCCCO2 | -5 | · | 7 | 0 | 7 | i | · | ·
CN(CC(=O)Nc1ccc(Cl)c(C(F)(F)F)c1)C(=O)c1ccccc1SCC(=O)N1CCCC1 | 3 | · | · | 0 | -5 | i | · | ·
Cc1cc(C)n(CCCNC(=O)C(C)(C)Oc2ccc(Cl)cc2)n1 | 1 | · | 2 | -2 | 7 | i | · | ·
O=C(N/N=C/c1ccc(N2CCOCC2)s1)c1ccc(NS(=O)(=O)c2cccs2)cc1 | -5 | 29* | 6 | 1 | 11 | i | 78* | 90*
Cn1c(=O)oc2cc(S(=O)(=O)N3CCN(c4cccc(Cl)c4)CC3)ccc21 | -5 | 81* | 1 | 10 | -19 | i | 24* | 33*
CCN1CCc2c(sc(NC(=O)c3cc4ccccc4cc3OC)c2C(N)=O)C1 | -3 | 46* | 1 | 4 | -12 | ? | 40* | 46*

Screening results deposited in PubChem BioAssay by several laboratories.
